Measured values taken from PubChem BioAssay (Tox21).
Records with an inconclusive call do not appear. The source made the active and inactive calls. Unless noted, calls come from the whole dose curve.

Key:
[1] = Nuclear factor erythroid 2-related factor 2/antioxidant responsive element (Nrf2/ARE) small molecule agonists: qHTS cell viability counter screen in human keratinocytes (AID 1919968; active = well fitted curve in the direction sought with a large enough effect in the repeat runs; an effect the other way counts as inactive or inconclusive; note: nearly all actives have a fitted effect of over 55% in size)
How it was run: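 After a 5 h attachment period, ARE-reporter keratinocytes were dosed with compounds in DMSO and then cultured 23 h at 37 C. Cell viability came from CellTiter-Fluor signal read after a further 1 h.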

[2] = Nuclear factor erythroid 2-related factor 2/antioxidant responsive element (Nrf2/ARE) small molecule agonists: luciferase reporter gene qHTS assay in human keratinocytes (AID 1919969); note: nearly all actives have a fitted effect of over 35% in size
[3] = biological target: Gonadotropin-releasing hormone receptor (Homo sapiens) (UniProt P30968); experiment: Human gonadotropin-releasing hormone receptor (GnRHR) small molecule agonists, calcium flux assay in GnRHR-HEK293 cells (AID 1920063); note: nearly all actives have a fitted effect of over 35% in size
How it was run: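 We seeded human GnRHR-expressing HEK293 cells for 18 hours, loaded them with calcium dye for an hour at 37 C, added test compounds, and recorded fluorescence intensity kinetically for three minutes.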

[4] = biological target: KiSS-1 receptor (Homo sapiens) (UniProt Q969F8); experiment: Human kisspeptin (KISS1R) small molecule agonists, calcium flux assay in KISS1R-HEK293 cells (AID 1920064; active = well fitted curve in the direction sought with a large enough effect in the repeat runs; an effect the other way counts as inactive or inconclusive)
How it was run: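 Kinetic calcium assay, 1 s sampling over 3 min at Ex/Em 480/540, in HEK293 cells engineered with human KISS1R; compounds delivered in DMSO after 1 h dye loading.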

[5] = G protein-coupled receptor (GPCR) small molecule agonists, calcium flux assay: HEK293 wild type cell line counter screen (AID 1920065)
How it was run: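 Calcium-sensitive dye, loaded 1 h at 37 C into cells cultured 18 h, reports compound-evoked calcium release as fluorescence (Ex/Em 480/540), measured over 3 min. Agonist mode; 15-point titrations, triplicate.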

[6] = p53 small molecule agonists, cell-based qHTS assay with human liver microsomes (AID 1963577)
How it was run: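 p53RE-bla reporter cells were pre-incubated 5 h at 37 C, then treated with compounds plus human liver microsomes (0.5 mg/mL final) and NADPH (0.5 mg/mL final) for 16 h at 37 C. Beta-lactamase activity was read by LiveBLAzer fluorescence after 2 h at room temperature.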

[7] = p53 small molecule agonists, cell-based qHTS assay with rat liver microsomes (AID 1963578)
How it was run: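 p53RE-bla cells were exposed to compounds together with rat liver microsomes (0.5 mg/mL final) and NADPH (0.5 mg/mL final) for 16 h at 37 C, then read by LiveBLAzer beta-lactamase fluorescence after 2 h at room temperature.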

[8] = p53 small molecule agonists, cell-based qHTS assay with human liver microsomes: qHTS cell viability counter screen (AID 1963579); note: nearly all actives have a fitted effect of over 45% in size
How it was run: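 p53RE-bla cells (4,000/well) were pre-incubated 5 h at 37 C, then given compounds in DMSO plus human liver microsomes (0.5 mg/mL final) and NADPH (0.5 mg/mL final) for 16 h at 37 C. Viability was read by CellTiter-Glo luminescence.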

[9] = p53 small molecule agonists, cell-based qHTS assay with rat liver microsomes: qHTS cell viability counter screen (AID 1963580); note: nearly all actives have a fitted effect of over 45% in size
How it was run: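 Viability is assessed in parallel with the p53 reporter read: HCT-116 p53RE-bla cells receive compounds plus rat microsomes and NADPH (0.5 mg/mL final apiece), incubate 16 h at 37 C, and then CellTiter-Glo luminescence is recorded.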

[10] = p53 small molecule agonists, cell-based qHTS assay: qHTS cell viability counter screen (AID 1963581); note: nearly all actives have a fitted effect of over 45% in size
How it was run: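 Following 5 h attachment, HCT-116 p53RE-bla cells took up compound for 16 h at 37 C; the reporter was read with B/G FRET substrate (2 h RT), and viability then via CellTiter-Glo ATP luminescence.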

[11] = p53 small molecule agonists, cell-based qHTS assay (AID 1963582; active = well fitted activation curve with a large enough effect in the signal ratio in the repeat runs, not every such curve was filed as active; the % refers to the signal ratio)
How it was run: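 In this cell-based concentration-response screen, a p53 response element drives beta-lactamase; cells received DMSO-borne compounds after 5 h culture and were incubated a further 16 h before FRET substrate development.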

[12] = cAMP Responsive Elements (CRE) small molecule agonists, cell-based qHTS assay (AID 1963590)
How it was run: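 A CRE-responsive beta-lactamase reporter in HEK 293T cells was used. Treatment ran 3 h at 37 C; detection used LiveBLAzer B/G FRET substrate for 2 h at room temperature.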

[13] = cAMP Responsive Elements (CRE) small molecule antagonists, cell-based qHTS assay (AID 1963591; active = well fitted inhibition curve with a large enough effect in the signal ratio in the repeat runs, not every such curve was filed as active; the % refers to the signal ratio)
How it was run: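 HEK293T cells carrying a CRE-driven beta-lactamase reporter receive compound and NKH477 (0.25 uM final) for 3 h. Fluorescence from LiveBLAzer B/G FRET substrate is read after 2 h at room temperature.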

[14] = biological target: Beta-2 adrenergic receptor (Homo sapiens) (UniProt P07550); experiment: Adrenergic beta2 receptor (ADRB2) small molecule antagonists, cell-based qHTS assay (AID 1963592); note: series mostly up to about 92 µM; nearly all actives have a fitted effect of over 50% in size
How it was run: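 Cells (CHO, stable ADRB2 overexpression) incubated 18-20hr at 37C; compounds added from DMSO; agonist mix (1nM isoproterenol, 100uM IBMX, 25uM Ro-20-1724) added; 0.5hr RT; d2-cAMP and anti-cAMP-cryptate added; 1hr RT; 665/615 nm read.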

[15] = biological target: D(2) dopamine receptor (Homo sapiens) (UniProt P14416); experiment: Dopamine D2 receptor (DRD2) small molecule agonists, cell-based qHTS assay (AID 1963594); note: nearly all actives have a fitted effect of over 35% in size; note: potency is the fitted concentration of half-maximal effect
How it was run: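 HEK293 cells stably expressing human DRD2, pre-treated with PDE inhibitor Ro20-1724 (0.1 mM final) and compound 10 min at room temperature, then stimulated with NKH477 (200nM […]) for 30 min. cAMP read by HTRF (665/620 nm).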

[16] = biological target: D(2) dopamine receptor (Homo sapiens) (UniProt P14416); experiment: Dopamine D2 receptor (DRD2) small molecule antagonists, cell-based qHTS assay (AID 1963595; active = well fitted inhibition curve with a large enough effect in the signal ratio in the repeat runs, with a control signal flat; the % refers to the signal ratio; note: potency is the fitted concentration of half-maximal effect)
How it was run: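 Cells were plated and grown for 24 h at 37 °C. Ro20-1724 (0.1 mM final) went in first, then compound for 10 min. NKH477 (200 nM) with quinpirole (12 nM) followed for 30 min at RT, then HTRF detection reagents for 1 h.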

[17] = biological target: Muscarinic acetylcholine receptor M1 (Homo sapiens) (UniProt P11229); experiment: Cholinergic receptor muscarinic 1 (CHRM1) small molecule agonists, cell-based qHTS assay (AID 1963589); note: nearly all actives have a fitted effect of over 35% in size
How it was run: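 Measures agonist-induced intracellular calcium rise. Stable human CHRM1 CHO line, 1 h dye load at 37 C, compounds from DMSO, kinetic fluorescence read.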
% is set by controls: 0 for no effect and ±100 for the full control effect.

D(2) dopamine receptor (Homo sapiens), sequence (P14416 whole entry, looked up): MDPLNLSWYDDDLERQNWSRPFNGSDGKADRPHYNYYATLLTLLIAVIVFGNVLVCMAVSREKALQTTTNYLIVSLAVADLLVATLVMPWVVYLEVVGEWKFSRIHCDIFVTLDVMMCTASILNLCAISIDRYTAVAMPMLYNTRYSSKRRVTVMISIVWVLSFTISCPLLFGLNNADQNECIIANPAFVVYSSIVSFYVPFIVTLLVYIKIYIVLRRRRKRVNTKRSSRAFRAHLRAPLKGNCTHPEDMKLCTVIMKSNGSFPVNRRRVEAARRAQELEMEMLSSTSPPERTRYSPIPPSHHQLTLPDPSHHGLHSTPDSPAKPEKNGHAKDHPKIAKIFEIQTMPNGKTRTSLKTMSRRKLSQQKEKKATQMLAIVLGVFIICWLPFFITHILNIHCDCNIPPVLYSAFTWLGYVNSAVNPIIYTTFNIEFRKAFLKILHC
Beta-2 adrenergic receptor (Homo sapiens), sequence (P07550 whole entry, looked up): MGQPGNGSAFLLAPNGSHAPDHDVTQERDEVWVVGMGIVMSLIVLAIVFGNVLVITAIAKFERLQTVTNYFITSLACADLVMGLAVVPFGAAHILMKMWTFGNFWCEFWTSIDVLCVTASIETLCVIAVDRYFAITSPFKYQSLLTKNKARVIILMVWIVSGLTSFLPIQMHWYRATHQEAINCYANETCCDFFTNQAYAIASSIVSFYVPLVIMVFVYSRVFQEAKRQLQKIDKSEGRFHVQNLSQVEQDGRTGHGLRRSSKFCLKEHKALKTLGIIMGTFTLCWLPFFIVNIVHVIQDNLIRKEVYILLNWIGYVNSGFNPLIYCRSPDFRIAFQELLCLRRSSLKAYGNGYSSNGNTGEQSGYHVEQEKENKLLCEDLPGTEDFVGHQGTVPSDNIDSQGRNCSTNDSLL
KiSS-1 receptor (Homo sapiens), sequence (Q969F8 whole entry, looked up): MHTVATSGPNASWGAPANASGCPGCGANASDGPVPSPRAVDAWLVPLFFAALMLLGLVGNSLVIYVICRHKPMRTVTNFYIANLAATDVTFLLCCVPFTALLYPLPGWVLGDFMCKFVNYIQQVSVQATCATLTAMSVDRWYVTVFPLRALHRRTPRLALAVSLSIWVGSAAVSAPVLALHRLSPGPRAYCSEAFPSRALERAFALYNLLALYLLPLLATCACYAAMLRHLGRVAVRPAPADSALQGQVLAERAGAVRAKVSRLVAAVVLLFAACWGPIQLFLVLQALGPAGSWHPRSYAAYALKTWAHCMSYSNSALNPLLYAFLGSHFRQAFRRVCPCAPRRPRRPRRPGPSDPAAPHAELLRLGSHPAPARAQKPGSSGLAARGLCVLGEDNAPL
Gonadotropin-releasing hormone receptor (Homo sapiens), sequence (P30968 whole entry, looked up): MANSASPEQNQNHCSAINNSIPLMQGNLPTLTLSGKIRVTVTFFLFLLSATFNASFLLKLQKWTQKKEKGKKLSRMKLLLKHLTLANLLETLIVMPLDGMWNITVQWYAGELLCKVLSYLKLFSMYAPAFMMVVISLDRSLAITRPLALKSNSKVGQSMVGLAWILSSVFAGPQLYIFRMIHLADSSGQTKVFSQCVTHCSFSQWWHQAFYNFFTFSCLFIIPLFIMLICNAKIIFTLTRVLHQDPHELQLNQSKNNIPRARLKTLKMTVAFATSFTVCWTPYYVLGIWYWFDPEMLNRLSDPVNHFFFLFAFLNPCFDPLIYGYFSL
Muscarinic acetylcholine receptor M1 (Homo sapiens), sequence (P11229 whole entry, looked up): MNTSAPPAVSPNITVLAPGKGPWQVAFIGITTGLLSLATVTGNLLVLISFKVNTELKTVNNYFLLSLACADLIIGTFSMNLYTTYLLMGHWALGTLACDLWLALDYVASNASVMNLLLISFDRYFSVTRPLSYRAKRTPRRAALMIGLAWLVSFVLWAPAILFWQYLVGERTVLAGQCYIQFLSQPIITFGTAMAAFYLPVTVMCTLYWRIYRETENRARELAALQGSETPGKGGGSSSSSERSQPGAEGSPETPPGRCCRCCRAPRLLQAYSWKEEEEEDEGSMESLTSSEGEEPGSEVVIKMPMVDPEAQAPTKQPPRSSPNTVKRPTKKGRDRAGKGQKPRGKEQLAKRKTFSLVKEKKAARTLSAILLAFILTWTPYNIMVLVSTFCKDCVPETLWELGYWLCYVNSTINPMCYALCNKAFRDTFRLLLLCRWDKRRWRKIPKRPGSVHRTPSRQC

CC[C@H]1OC(=O)[C@H](C)[C@@H](O[C@H]2C[C@@](C)(OC)[C@@H](O)[C@H](C)O2)[C@H](C)[C@@H](O[C@@H]2O[C@H](C)C[C@H](N(C)C)[C@H]2O)[C@](C)(OC)C[C@@H](C)C(=O)[C@H](C)[C@@H](O)[C@]1(C)O
inactive: Potency [1] | Potency [2] | Potency [3] | outcome [4] | outcome [5] | Potency [6] | Potency [7] | Potency [8] | Potency [9] | Potency [10] | Potency [11] | Potency [12] | Potency [13] | Potency [14] | Potency [15] | Potency [16]

NS(=O)(=O)c1cc2c(cc1Cl)NC(C(Cl)Cl)NS2(=O)=O (stereo not given)
inactive: Potency [1] | Potency [2] | Potency [3] | outcome [4] | outcome [5] | Potency [6] | Potency [7] | Potency [8] | Potency [9] | Potency [10] | Potency [11] | Potency [12] | Potency [13] | Potency [14] | Potency [15] | Potency [16]

O=C(O)CCNC(=O)c1ccc(N=Nc2ccc(O)c(C(=O)O)c2)cc1
inactive: Potency [1] | Potency [2] | Potency [3] | outcome [4] | outcome [5] | Potency [6] | Potency [7] | Potency [8] | Potency [9] | Potency [10] | Potency [11] | Potency [12] | Potency [13] | Potency [14] | Potency [15] | Potency [16]

Nc1nc2c(ncn2COC(CO)CO)c(=O)[nH]1
inactive: Potency [1] | Potency [2] | Potency [3] | outcome [4] | outcome [5] | Potency [6] | Potency [7] | Potency [8] | Potency [9] | Potency [10] | Potency [11] | Potency [12] | Potency [13] | Potency [14] | Potency [16]
active: Potency [15] 1.14 µM

O=C(Oc1ccccc1C(=O)O)c1ccccc1O
inactive: Potency [1] | Potency [2] | Potency [3] | outcome [4] | outcome [5] | Potency [6] | Potency [7] | Potency [8] | Potency [9] | Potency [10] | Potency [11] | Potency [12] | Potency [13] | Potency [14] | Potency [15]

CCN(CC)CCNC(=O)c1cc(S(C)(=O)=O)ccc1OC
inactive: Potency [1] | Potency [2] | Potency [3] | outcome [4] | outcome [5] | Potency [6] | Potency [7] | Potency [8] | Potency [9] | Potency [10] | Potency [11] | Potency [12] | Potency [13] | Potency [14] | Potency [15]
active: Potency [16] 15 µM

NCC(=O)O
inactive: activity change, negative = cytotoxicity [1] -4.41% [at 19 µM] | activity, positive = activation [2] -0.375% [at 19 µM] | activity change [3] 1.37% [at 11.8 µM, hits give high values] | activation [4] -0.57% [at 15.8 µM] | activation [5] -1.52% [at 11.8 µM] | activation [6] 0.573% [at 13.5 µM] | activation [7] 1.19% [at 13.6 µM] | activity change, negative = cytotoxicity [8] -11.7% [at 13.5 µM] | activity change, negative = cytotoxicity [9] -0.16% [at 13.5 µM] | activity change, negative = cytotoxicity [10] -0.356% [at 13.5 µM] | activation [11] 0.144% [at 13.5 µM] | activation [12] -1.05% [at 19 µM] | activity change, negative = inhibition [13] 4.57% [at 18.9 µM] | activity change, negative = inhibition [14] -10.5% [at 19 µM] | activation [15] 4.26% [at 19 µM] | activity change, negative = inhibition [16] -7.27% [at 18.9 µM]

CCOc1cc(N)c(Cl)cc1C(=O)NCC1CN(Cc2ccc(F)cc2)CCO1 (stereo not given)
inactive: Potency [1] | Potency [2] | Potency [3] | outcome [4] | outcome [5] | Potency [6] | Potency [7] | Potency [8] | Potency [9] | Potency [10] | Potency [11] | Potency [12] | Potency [13] | Potency [14] | Potency [15] | Potency [16]

CC[C@@H](CO)NCCN[C@@H](CC)CO
inactive: Potency [1] | Potency [2] | Potency [3] | outcome [4] | outcome [5] | Potency [6] | Potency [7] | Potency [8] | Potency [9] | Potency [10] | Potency [11] | Potency [12] | Potency [13] | Potency [15] | Potency [16]

COc1ccc(CCN(C)CCCC(C#N)(c2cc(OC)c(OC)c(OC)c2)C(C)C)cc1OC (stereo not given)
inactive: Potency [1] | Potency [2] | Potency [3] | outcome [4] | outcome [5] | Potency [6] | Potency [7] | Potency [8] | Potency [9] | Potency [10] | Potency [11] | Potency [17] | Potency [12] | Potency [14] | Potency [16]

CCOC(=O)[C@H](CCc1ccccc1)N[C@@H](C)C(=O)N1[C@H](C(=O)O)C[C@@H]2CCC[C@@H]21
inactive: Potency [1] | Potency [2] | Potency [3] | outcome [4] | outcome [5] | Potency [6] | Potency [7] | Potency [8] | Potency [9] | Potency [10] | Potency [11] | Potency [12] | Potency [13] | Potency [15] | Potency [16]

CC(N)C12CC3CC(CC(C3)C1)C2 (stereo not given)
inactive: Potency [1] | Potency [2] | Potency [3] | outcome [4] | outcome [5] | Potency [6] | Potency [7] | Potency [8] | Potency [9] | Potency [10] | Potency [11] | Potency [12] | Potency [13] | Potency [14] | Potency [15] | Potency [16]

Cc1cc(C)c(O)c(C(C)(C)C)c1
inactive: Potency [1] | Potency [2] | Potency [3] | outcome [4] | outcome [5] | Potency [6] | Potency [7] | Potency [8] | Potency [9] | Potency [10] | Potency [11] | Potency [17] | Potency [13] | Potency [14] | Potency [15] | Potency [16]

Nc1ccc(S(=O)(=O)NC(=O)c2ccccc2)cc1
inactive: Potency [1] | Potency [2] | Potency [3] | outcome [4] | outcome [5] | Potency [6] | Potency [7] | Potency [8] | Potency [9] | Potency [10] | Potency [11] | Potency [12] | Potency [13] | Potency [14] | Potency [15] | Potency [16]
